Reference: PubChem BioAssay AID2018 (Sanford-Burnham Center for Chemical Genomics, 2009)
The campaign covered roughly 1,200 compounds. About 600 (50%) were called active. So high a share suggests a set chosen from earlier hits. Some of the results follow. Potency and affinity values are given separately. A number with no mark means an inactive call. Cut-off read from the data, not from the text of the source: active = inhibition above about 42%; inactive = the rest.

Biological target: SUMO-conjugating enzyme UBC9 (Homo sapiens) (UniProt P63279)
Sequence (P63279 whole entry, looked up): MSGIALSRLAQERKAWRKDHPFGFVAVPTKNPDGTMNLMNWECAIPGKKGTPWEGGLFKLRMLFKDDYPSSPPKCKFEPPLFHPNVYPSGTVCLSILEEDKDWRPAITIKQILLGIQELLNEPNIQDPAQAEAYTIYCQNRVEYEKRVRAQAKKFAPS
Assay: SUMOylation inhibitor hit validation, confirmation, SUMOylation inhibitor project, biochemical, AlphaScreen (AID 2018)
Conditions: AlphaScreen in vitro SUMOylation assay; at 35 µM; active compounds read high

| SMILES | inhibition |
| --- | --- |
| COCCn1c(-c2cccs2)csc1=Nc1cccnc1 | 12.7% |
| O=[N+]([O-])c1cc([N+](=O)[O-])c2nonc2c1Nc1ccc(O)cc1 | 37.6% |
| Fc1ccc(NC(=S)Nc2cccc3cnccc23)cc1 | 9.9% |
| N#CC(c1nc2ccccc2nc1N1CCCC1)S(=O)(=O)c1cccs1 (stereo not drawn) | 37.3% |
| Oc1ccc(NCc2ccccc2OCc2ccccc2F)cc1 | 88.9% (active) |
| CC(=O)OCCNc1cc(SCc2ccco2)c2nonc2c1[N+](=O)[O-] | 87.5% (active) |
| Cc1c(O)ccc2c(CC(=O)N[C@@H](Cc3ccc(O)cc3)C(=O)O)cc(=O)oc12 | 16.9% |
| CC(C)c1ccccc1NC(=O)COc1ccc(C(=O)NCCc2ccccc2)cc1 | 26.7% |
| Cc1ccc(Nc2nc(=O)c3cc([N+](=O)[O-])ccc3s2)cc1 | 24.2% |
| N#Cc1cnn2c(-c3ccccc3)ccnc12 | 3.3% |
| COC(=O)c1c(C)oc(C)c1S(=O)(=O)NC(C)(C)C | 15% |
| COC(=O)C1C(O)=C(C(C)=Nc2cccc3ccccc23)C(=O)CC1(C)C (stereo not drawn) | -0.8% |
| Cc1nc2ccc(-c3nc4cc(N)ccc4o3)cc2[nH]1 | -11.6% |
| CC1CCN(C2=C(NS(=O)(=O)c3ccc(Br)cc3)C(=O)c3ccccc3C2=O)CC1 | 94% (active) |
| CC(C)(C)c1cc(=O)n(-c2ccccc2)[nH]1 | 22.8% |
| COc1ccc(-c2cc(=O)[nH][nH]2)cc1 | 27.6% |
| CC1(OC(=O)c2cccs2)C(=O)C=C2C=C3CCCN3C=C2C1=O (stereo not drawn) | 83.7% (active) |
| Nc1ccc(O)cc1C(=O)OCC(=O)c1ccc(C2CCCCC2)cc1 | 29.2% |
| O=C(O)/C=C/C(=O)Nc1ccc2c(c1)NC(=O)CO2 | 13.1% |
| CCOC(=O)N1CCN(C2=C(NS(=O)(=O)c3ccc(C)cc3)C(=O)c3ccccc3C2=O)CC1 | 85.2% (active) |
| Nc1ccc2nn(-c3ccccc3)nc2c1 | 68.1% (active) |
| O=C(COc1ccc2oc(-c3ccco3)cc(=O)c2c1)N1CCCCC1 | -2.7% |
| COc1ccc(S(=O)(=O)C(C#N)c2nc3ccccc3nc2N2CCC(C)CC2)cc1 (stereo not drawn) | 15.7% |
| CNS(=O)(=O)c1ccc2nc(NC(=O)/C=C/c3ccco3)sc2c1 | 16.2% |
| CCN(CC)C(=O)c1sc2nc(-c3ccncc3)[nH]c(=O)c2c1C | 0.7% |

| SMILES | inhibition |
| --- | --- |
| O=C(CSc1ncccn1)NCc1ccc2c(c1)OCO2 | -9.4% |
| CCCCn1c(=O)[nH]c2nc3cc(N)ccc3nc2c1=O | 9.9% |
| COc1ccc(Cc2n[nH]c(=S)n2NC(=O)Nc2ccc(Cl)c(Cl)c2)cc1 | 24.4% |
| O=C1c2nc3cc(-c4ccco4)[nH]n3c(=O)c2CN1C1CCCCC1 | 6.6% |
| O=[N+]([O-])c1cc2c(cc1/C=N/n1c(-c3ccccn3)n[nH]c1=S)OCO2 | 82.5% (active) |
| CN(C(=S)Nc1cccnc1)c1ccc(O)cc1 | 19.3% |
| COC(=O)Cn1c2ccc(C)cc2c2nc(C)sc21 | 30.1% |
| CC1=NN(c2ccccc2)C(=O)/C1=C\c1ccc(Br)s1 | 75% (active) |
| Cc1cccc(S(=O)(=O)C(C#N)c2nc3ccccc3nc2N2CCCC2)c1 (stereo not drawn) | 28.3% |
| CCN(CC)CCNS(=O)(=O)c1ccc2c3c(cccc13)C(=O)N2 | -8.8% |
| Cc1ccc(-n2nc(C)c3c2OC(N)=C(C#N)C3c2ccoc2)cc1 (stereo not drawn) | 69% (active) |
| CCOC(=O)c1sc(NC(=O)c2cccc(S(=O)(=O)N3CCc4ccccc43)c2)c(C#N)c1C | 33.4% |
| O=C1CC(N2CCOCC2)=NN1c1ccc([N+](=O)[O-])cc1 | 51.4% (active) |
| O=C(Nc1cccc(N=Cc2cc(Br)cc(Br)c2O)c1)c1ccco1 | 24.9% |
| CCCCN(C)S(=O)(=O)c1cc(Br)cc2c1N(C(=O)C1CC1)CC2 | -3.7% |
| O=C(O)CN1C(=O)/C(=C\c2cc([N+](=O)[O-])ccc2OCc2ccccc2Cl)SC1=S | 63% (active) |
| COC(=O)c1scc(C)c1NC(=O)C(Cl)c1ccccc1 (stereo not drawn) | -8.2% |
| O=C(NC(=S)Nc1cccc2c(O)cccc12)c1ccco1 | 41.6% |
| Cc1ccc(-n2c(SCC(=O)N/N=C/c3ccccc3C(=O)O)nnc2-c2ccc(Cl)cc2)cc1 | 3.5% |
| CN1c2ccccc2C(C)(C)C12C=Nc1c(cc(N3CCOCC3)c3ccccc13)O2 (stereo not drawn) | 45.2% (active) |
| CC(C)c1ccc(NC(=O)C[n+]2ccn(C3=C([O-])c4ccccc4C3=O)c2)cc1 | 61.2% (active) |
| CCc1ccc(S(=O)(=O)Nc2ccc(O)c3ccccc23)cc1 | 38.3% |
| Fc1cccc(-n2c(-c3cccs3)nc3nc4ccccc4nc32)c1 | 8.7% |
| O=C(Nc1ccc(-n2nncc2-c2ccco2)cc1)c1cc2ccccc2oc1=O | 35.2% |
| Cc1ccc(NC(=S)Nc2cccc3ccccc23)cc1 | 19.1% |

| SMILES | inhibition |
| --- | --- |
| Cc1oc2c(c(C)cc3oc(=O)c(CC(=O)N[C@@H](C)C(=O)O)c(C)c32)c1C | -7% |
| COc1cc(=O)n(C)c2c(OCC3OC(C)(C)OC3(C)C)cccc12 (stereo not drawn) | 11.2% |
| O=C(/C=C/c1ccco1)NC(=S)NNC(=O)c1ccco1 | -483% |
| Cc1ccc(NC(=S)Nc2cccc3ccccc23)cc1F | 3.1% |
| COC(=O)c1cc2c(C)[nH]c(C)c2cc(C(=O)OC)c1=O | 13.6% |
| COc1ccc(NC(=O)N2c3ccc(OC)cc3C(C)=CC2(C)C)cc1 | 28.1% |
| CCOc1ccc(NC(=S)Nc2ccc3nsnc3c2)cc1 | 101% (active) |
| COc1ccc(C2=NN(C(=O)c3cccs3)C(c3ccccc3O)C2)cc1 (stereo not drawn) | 27.7% |
| Cc1ccc(-c2[nH]c(-c3ccc(C(=O)O)cc3)nc2-c2ccccc2)cc1 | 49.3% (active) |
| Brc1ccc(C2Nc3cccc4cccc(c34)N2)o1 | 69.5% (active) |
| O=C(N/N=C/c1ccc(O)cc1O)C(=O)N/N=C/c1ccc(O)cc1O | 101% (active) |
| O=C1C(=O)c2ccccc2C(O)=C1CCCCl | 102% (active) |
| CCN(CC)C(=O)COc1ccc2oc(-c3ccco3)cc(=O)c2c1 | -1.1% |
| O=[N+]([O-])c1cccc2cn[nH]c12 | -0.5% |
| Cc1[nH]n(-c2ccccc2)c(=O)c1/C=N/N(C)c1ccccc1 | 73% (active) |
| CC1CCN(Cc2cc(=O)oc3cc(O)c(Cl)cc23)CC1 | -10.6% |
| Cc1ccc(S(=O)(=O)N2CCCCC2)cc1NC(=O)COC(=O)c1c(F)cccc1F | -6.2% |
| O=[N+]([O-])c1ccc(O)c(C=Nc2cccc3ncccc23)c1 | 19.8% |
| Oc1ccc2ccccc2c1C=NCc1cn2ccsc2n1 | 42.5% (active) |
| Cc1nn2c3c(cnc2c1-c1ccc(Cl)cc1)C(=O)CC(c1ccco1)C3 (stereo not drawn) | 9.7% |
| CCc1nc2sc(C(C)=O)c(N)c2c2c1CCCC2 | -13% |
| COc1ccc(CCN2Cc3c(cccc3[N+](=O)[O-])C2=O)cc1OC | -5.8% |
| CC(C)c1onc(C(=O)N2CCC(C(N)=O)CC2)c1[N+](=O)[O-] | -13.8% |
| Cc1cc(NCCO)c2cc(O)ccc2n1 | 3% |
| COc1cc(/C=N/NC(=O)c2cc(-c3ccco3)nc3ccccc23)cc(OC)c1O | 55.1% (active) |

| SMILES | inhibition |
| --- | --- |
| CC(=O)Oc1ccc2cc(-c3nc4ccccc4n3C)c(=O)oc2c1 | -26.3% |
| N#Cc1cc2ccc(N3CCOCC3)cc2cc1C#N | -11.7% |
| Cc1c(N=C2C=CC(=O)c3ccccc32)c(=O)n(-c2ccccc2)n1C | 102% (active) |
| CC(NC(=O)Nc1ccc(O)cc1)(C(F)(F)F)C(F)(F)F | 1.3% |
| CCOc1cc2c(C#N)c(N3CCNCC3)nc(N)c2c(N)n1 | 18.3% |
| CCOC(=O)N1CCN(C2=C(NS(=O)(=O)c3ccc(NC(C)=O)cc3)C(=O)c3ccccc3C2=O)CC1 | 53.7% (active) |
| Cc1cc(=O)n2[nH]c(N)c(N=Nc3ccccc3)c2n1 | 23.6% |
| COc1ccc(Br)cc1C1CC(=O)N2CN(Cc3ccccc3)CSC2=C1C#N (stereo not drawn) | 29.1% |
| COc1ccc2nc3ccccc3nc2c1N | 66.5% (active) |
| NNc1nc2c(Cl)ccc(Cl)c2s1 | 8% |
| Cc1cc(/C=N/n2c(COc3ccccc3C)nc3ccccc3c2=O)c(O)c([N+](=O)[O-])c1 | 102% (active) |
| C=CCn1c(SCC(=O)N2N=C(c3ccco3)CC2c2ccco2)nnc1-c1ccncc1 (stereo not drawn) | 3.2% |
| Cc1ccc(/C=C(\C#N)C(=O)Nc2cccc3ncccc23)o1 | 23.5% |
| Cc1c(C(=O)O)cccc1-c1ccc(/C=C2\SC(=O)NC2=O)o1 | 48.8% (active) |
| CCN(c1ccccc1)S(=O)(=O)c1ccc(Cl)c(NC(=O)COC(=O)c2cc(O)c3ccccc3c2O)c1 | 73% (active) |
| CC1=NN(c2ccccc2)C(=O)/C1=C/c1ccc(Cl)cc1 | 58.2% (active) |
| Cc1c(Br)c(O)c(Br)c2sc(=O)oc12 | 49.6% (active) |
| S=c1[nH]nc(-c2cc(-c3ccccc3)n[nH]2)n1/N=C/c1ccc(Cl)c(Cl)c1 | 12.5% |
| O=C(Cn1nnc2ccccc21)NCc1ccccc1 | 4.8% |
| COc1ccc(-n2c(N)c(C(=O)NCC3CCCO3)c3nc4ccccc4nc32)c(OC)c1 (stereo not drawn) | -13.9% |
| CCOc1cc(CNc2cccc3ccccc23)cc(Br)c1OCC(=O)NC(C)(C)C | -1.9% |
| CCCCCC(=O)Nc1ccc(-c2cn3cccnc3n2)cc1 | 10.6% |
| Cc1ccc(-n2c(SCC(=O)Nc3ccc4c5c(cccc35)CC4)nc(O)cc2=O)cc1 | 30.4% |
